Experimental findings from PubChem BioAssay (NCATS) are described below.

Molecules are shown by their SMILES. Where “and” joins values, the source holds several entries; their conditions need not be identical. Equal values may be shown once. Records with an inconclusive call do not appear. The source holds several records for some structures; these can differ, active in one and inactive in another. Calls of active or inactive are those of the source. Unless noted, calls come from the whole dose curve; as a rule, active = well fitted curve in the direction sought with a large enough effect; inconclusive = small, poorly fitted or top-dose-only effect, or another doubt; inactive = no such curve, though single readings can be large; an effect the other way counts as inactive or inconclusive.

Assay [1] can be described thus: Primary qHTS for inhibitors of nuclear receptor binding SET domain protein 2 (NSD2) in an RCH-ACV wild type WT cells (2C) (AID 1645877). Note: nearly all actives have a fitted effect of over 70% in size. Note: potency is the fitted concentration of half-maximal effect. For orientation: qHTS replaces the single test concentration by a dilution series.
In assay [2] the target is Catechol O-methyltransferase (Homo sapiens) (UniProt P21964). Put plainly: Confirmatory Screen for Target Class Profiling of Small Molecule Inhibitors of Methyltransferases (AID 1745852; calls by dose curve; note: potency is the fitted concentration of half-maximal effect; for activity change, negative = inhibition: % is set by controls: 0 for no effect and ±100 for the full control effect). To be noted: MTase-Glo luminescence, SAH detection, recombinant enzyme, stronger effect = lower value; measured here: COMT max response unless noted.
Sequence of Catechol O-methyltransferase (Homo sapiens) (P21964 whole entry, looked up): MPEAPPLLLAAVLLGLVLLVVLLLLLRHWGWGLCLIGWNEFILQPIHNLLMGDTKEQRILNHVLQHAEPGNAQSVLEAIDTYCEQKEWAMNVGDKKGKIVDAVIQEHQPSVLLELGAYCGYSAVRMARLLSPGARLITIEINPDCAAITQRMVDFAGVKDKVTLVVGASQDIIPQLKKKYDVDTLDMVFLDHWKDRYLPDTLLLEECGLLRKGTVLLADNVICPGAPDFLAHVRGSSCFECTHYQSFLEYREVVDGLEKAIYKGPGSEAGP
Assay [3] addresses Guanidinoacetate N-methyltransferase (Homo sapiens) (UniProt Q14353). The description is as above. To be noted: MTase-Glo luminescence, SAH detection, recombinant enzyme; activity change, negative = inhibition: at 57.3 µM (top of the series).
The target of assay [4] is Nicotinamide N-methyltransferase (Homo sapiens) (UniProt P40261). The assay is described as above. To be noted: MTase-Glo luminescence, SAH detection, recombinant enzyme, stronger effect = lower value; measured here: NNMT max response unless noted.
Sequence of Nicotinamide N-methyltransferase (Homo sapiens) (P40261 whole entry, looked up): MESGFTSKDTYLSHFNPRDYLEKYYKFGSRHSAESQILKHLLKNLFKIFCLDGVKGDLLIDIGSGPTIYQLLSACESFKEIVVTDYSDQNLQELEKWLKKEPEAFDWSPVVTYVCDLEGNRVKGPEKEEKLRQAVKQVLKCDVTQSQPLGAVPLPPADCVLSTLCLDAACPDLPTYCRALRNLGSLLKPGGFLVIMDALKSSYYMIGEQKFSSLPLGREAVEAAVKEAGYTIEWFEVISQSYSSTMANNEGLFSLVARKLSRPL
Assay [5] addresses Rap guanine nucleotide exchange factor 3 (Homo sapiens) (UniProt O95398). The assay can be described thus: Confirmatory qHTS for antagonist of cAMP-regulated guanine nucleotide exchange factor 3 (EPAC1) (AID 1645880). Note: nearly all actives have a fitted effect of over 55% in size. Note: potency is the fitted concentration of half-maximal effect. In short, it runs like this:
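Released BODIPY-GDP fluoresces less than Rap1-bound BODIPY-GDP; the signal is followed at 480/540 nm at 5-min intervals over 30 min, after 5 min at room temperature. Reactions contain 100 nM EPAC1, 250 nM RAP1B-BODIPY-GDP and 50 uM GDP; results are normalized to ATA and DMSO.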

Assay [6] has the same target. Put plainly: Confirmatory qHTS for agonist of cAMP-regulated guanine nucleotide exchange factor 3 (EPAC1) (AID 1645881).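 Note: EPAC1 catalysed release of BODIPY-GDP from Rap1B seen as fluorescence loss; 100% = effect of cAMP agonist control; nearly all actives have a fitted effect of over 75% in size.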
The target of assay [7] is Rap guanine nucleotide exchange factor 4 (Homo sapiens) (UniProt Q8WZA2). Put plainly: Confirmatory qHTS for agonist of cAMP-regulated guanine nucleotide exchange factor 4 (EPAC2) (AID 1645884).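 Note: nucleotide exchange releases bodipy-GDP from Rap1 and this lowers its fluorescence; % is set by controls: 0 for no effect and ±100 for the full control effect; nearly all actives have a fitted effect of over 65% in size.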
Sequence of Rap guanine nucleotide exchange factor 4 (Homo sapiens) (Q8WZA2 whole entry, looked up): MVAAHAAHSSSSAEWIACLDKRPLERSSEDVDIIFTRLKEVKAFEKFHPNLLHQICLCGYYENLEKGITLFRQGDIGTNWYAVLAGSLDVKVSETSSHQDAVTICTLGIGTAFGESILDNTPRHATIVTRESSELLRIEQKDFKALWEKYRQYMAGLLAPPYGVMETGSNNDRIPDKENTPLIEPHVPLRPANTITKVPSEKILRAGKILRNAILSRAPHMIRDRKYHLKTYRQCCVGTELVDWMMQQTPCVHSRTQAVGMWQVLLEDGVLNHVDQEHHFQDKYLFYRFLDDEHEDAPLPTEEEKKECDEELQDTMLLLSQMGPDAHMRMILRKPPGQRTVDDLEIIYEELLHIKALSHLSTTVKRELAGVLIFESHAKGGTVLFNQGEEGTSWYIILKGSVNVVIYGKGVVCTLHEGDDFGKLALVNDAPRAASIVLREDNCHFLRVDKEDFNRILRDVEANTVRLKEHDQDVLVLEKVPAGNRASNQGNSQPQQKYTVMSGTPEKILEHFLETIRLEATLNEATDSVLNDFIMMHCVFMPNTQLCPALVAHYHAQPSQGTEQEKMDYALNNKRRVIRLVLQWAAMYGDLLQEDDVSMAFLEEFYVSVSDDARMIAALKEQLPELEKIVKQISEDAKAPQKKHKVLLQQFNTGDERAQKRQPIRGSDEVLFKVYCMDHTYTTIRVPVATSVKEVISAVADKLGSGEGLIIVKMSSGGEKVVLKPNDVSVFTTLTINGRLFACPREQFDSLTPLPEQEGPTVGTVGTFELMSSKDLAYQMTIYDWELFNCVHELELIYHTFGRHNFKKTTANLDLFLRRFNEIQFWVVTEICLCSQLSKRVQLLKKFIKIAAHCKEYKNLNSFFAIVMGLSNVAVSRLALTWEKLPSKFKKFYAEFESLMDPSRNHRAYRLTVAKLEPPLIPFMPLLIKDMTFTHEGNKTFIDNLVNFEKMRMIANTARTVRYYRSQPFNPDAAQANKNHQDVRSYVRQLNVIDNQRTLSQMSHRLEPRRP
Assay [8] has the same target. The assay can be described thus: Confirmatory qHTS for antagonist of cAMP-regulated guanine nucleotide exchange factor 4 (EPAC2) (AID 1645885). For activity change, negative = inhibition: % is set by controls: 0 for no effect and ±100 for the full control effect. Note: nearly all actives have a fitted effect of over 25% in size. Note: potency is the fitted concentration of half-maximal effect.
The target in assay [9] is Rap guanine nucleotide exchange factor 3 (Homo sapiens) (UniProt O95398). Put plainly: Counterscreen qHTS for antagonist of cAMP-regulated guanine nucleotide exchange factor 3 (EPAC1) (AID 1645888). Note: % of control where 0% means no effect. From the text:
Assay Provider (PI): Xiaodong Cheng Ph.D. The University of Texas Medical Branch, […], TX MLPCN Grant: NS066510 In multi-cellular eukaryotic organisms, the effects of cAMP are transduced by two ubiquitously-expressed intracellular cAMP receptors, the classic protein kinase A/cAMP-dependent protein kinase (PKA/cAPK) and the more recently discovered exchange protein directly activated by cAMP/cAMP-regulated guanine nucleotide exchange factor (EPAC/cAMP-GEF). Both PKA and EPAC are ubiquitously expressed in all tissues, and an increase in intracellular cAMP levels will lead to the activation of both PKA and EPAC. Therefore, careful dissections of the individual role and relative contribution of EPAC and PKA within the overall cAMP signaling in various model systems are critical for further elucidating the mechanism of cAMP signaling. To date no EPAC-specific antagonists and agonist, as well as isoform-specific agonists have been reported, and developing EPAC-specific pharmacological probes to determine the physiological functions that EPAC play in the overall cAMP-mediated signaling remains a major challenge within the research field. Furthermore, identified regulators of EPAC may lead to new mechanism-based therapeutic strategies specifically targeting the EPAC / cAMP-signaling components as EPAC has been implicated to play important roles in major human pathological conditions such as diabetes, heart disease, and cancer. This qHTS will be used to screen the Molecular Libraries Small Molecule Repository (MLSMR) as a concentration-titration series using the NCGC unique quantitative screening (qHTS) platform to find activators for EPAC1. […] Activators are identified by monitoring the change in fluorescence signal as the exchanged free BODIPY-GDP has a reduced fluorescence compared to Rap1-bound BODIPY-GDP. […]
EPAC1 Counterscreen PROTOCOL TABLE SEQUENCE No. (e.g., 1, 2, 3, etc.); […] […] Fluorescence. (Read 1), Ex/Em = 480 nm / 540 nm. […] Fluorescence. (Read 2), Ex/Em = 480 nm/ 540 nm. […] Fluorescence. (Read 3), Ex/Em = 480 nm / 540 nm. […] Fluorescence. (Read 4), Ex/Em = 480 nm / 540 nm. […]

The target is the same in assay [10]. The assay can be described thus: Counterscreen qHTS for agonist of cAMP-regulated guanine nucleotide exchange factor 3 (EPAC1) (AID 1645889). Note: % of control where 0% means no effect; nearly all actives have a fitted effect of over 40% in size. In short, it runs like this:
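Measured: fluorescence of BODIPY-GDP bound to Rap1B, which falls as exchange proceeds. Conditions include 50 uM competing GDP, 5 and 30 min reads, and a later cAMP challenge for antagonist detection.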
On the technique in general: The purpose of a counterscreen is to sort out artefacts and off-target activity.

Sequence of Rap guanine nucleotide exchange factor 3 (Homo sapiens) (O95398 whole entry, looked up): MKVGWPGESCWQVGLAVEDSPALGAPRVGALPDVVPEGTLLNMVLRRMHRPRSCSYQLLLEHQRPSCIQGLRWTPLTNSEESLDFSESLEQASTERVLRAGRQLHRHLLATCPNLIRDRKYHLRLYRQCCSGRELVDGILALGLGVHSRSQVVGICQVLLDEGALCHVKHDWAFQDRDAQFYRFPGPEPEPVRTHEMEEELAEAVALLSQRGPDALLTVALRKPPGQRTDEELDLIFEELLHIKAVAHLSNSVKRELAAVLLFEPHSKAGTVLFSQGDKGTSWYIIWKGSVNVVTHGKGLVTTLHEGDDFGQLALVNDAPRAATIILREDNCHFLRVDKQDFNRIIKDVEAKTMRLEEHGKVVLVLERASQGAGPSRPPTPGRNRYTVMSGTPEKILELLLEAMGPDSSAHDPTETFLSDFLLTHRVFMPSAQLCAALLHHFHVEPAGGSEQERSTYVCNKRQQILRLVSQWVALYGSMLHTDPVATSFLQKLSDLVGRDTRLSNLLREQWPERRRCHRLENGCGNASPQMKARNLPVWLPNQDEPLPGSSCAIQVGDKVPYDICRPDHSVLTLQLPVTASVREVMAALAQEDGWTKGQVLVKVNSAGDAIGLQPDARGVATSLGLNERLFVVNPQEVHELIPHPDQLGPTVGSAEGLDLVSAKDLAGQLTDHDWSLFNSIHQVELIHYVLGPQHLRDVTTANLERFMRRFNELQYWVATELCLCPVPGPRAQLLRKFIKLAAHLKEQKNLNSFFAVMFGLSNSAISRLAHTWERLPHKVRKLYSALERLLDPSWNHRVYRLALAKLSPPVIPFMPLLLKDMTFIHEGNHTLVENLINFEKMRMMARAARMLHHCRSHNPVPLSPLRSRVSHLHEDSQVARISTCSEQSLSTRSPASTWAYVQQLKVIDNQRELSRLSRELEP

`CCN(CC)C(=S)SSC(=S)N(CC)CC`: the Potency in assay [1] is 394 nM (active) and 4.22 µM (active) and 2.95 µM (active). For the same compound, the values for the activity in assay [2] and in assay [4] were -3.32% and -10.3%, respectively. Moreover, in assay [3], the activity change, negative = inhibition was 4.64%.

`COc1c(O)cc2c(c1O)[C@@H]1O[C@H](CO)[C@@H](O)[C@H](O)[C@H]1OC2=O`: in assay [1], the Potency entry is “inactive”. Moreover, the activity in assay [2] was -77.9%; in [4], 1.14%. Further, the activity change, negative = inhibition in assay [3] was found to be 0%.

For `CN1C(C(=O)Nc2ccccn2)=C(O)c2sccc2S1(=O)=O`, the Potency result in [1] is “inactive”.

In the case of `COC(=O)C1=C(C)NC(C)=C(C(=O)OCCCN2CCC(c3ccccc3)(c3ccccc3)CC2)C1c1cccc([N+](=O)[O-])c1` (stereo not given), in [1], the Potency was 6.61 µM (active) and 5.96 µM (active). Besides, the Potency entry in assay [5] was “inactive”. Moreover, the outcome in assay [6] and in assay [7] was “inactive” in each case.

For the compound `COC(=O)C1=C(C)NC(C)=C(C(=O)OC(C)C)C1c1cccc2nonc12` (stereo not given), in assay [5], the Potency result is “inactive”. For the same compound, the outcome in [6] and in [7] was “inactive” in each case. For the same compound, the Potency in [8] was 44.1 µM (active).

As for `CNC[C@H](O)c1ccc(O)c(O)c1`, the Potency result in [1] was “inactive”.

Take `Oc1ccc2ccccc2c1SSc1c(O)ccc2ccccc12`: the activity in [2] is 22.1%; in [4] it was -8.59%. Moreover, the activity change, negative = inhibition in [3] was -0.328%.

Take `CC1Cc2ccccc2N1NC(=O)c1ccc(Cl)c(S(N)(=O)=O)c1` (stereo not given): the Potency result in assay [1] is “inactive”.

As to `O=C(O)c1cccc(-c2noc(-c3ccccc3F)n2)c1`, in assay [1], the Potency entry was “inactive”.

On to `CC1=C(C)C(=O)C(C(CCCCCC(=O)O)c2ccccc2)=C(C)C1=O` (stereo not given), for which the Potency entry in assay [1] is “inactive”.

Turning to `CCN(CC)CCOc1ccc(Cc2ccccc2)cc1`, the Potency in assay [1] is 29.9 µM (active).

As to `CC(C)c1ccc2oc3nc(N)c(C(=O)O)cc3c(=O)c2c1`, the Potency result in [1] was “inactive”.

On to `Nc1ncn([C@H]2C[C@H](O)[C@@H](CO)O2)c(=O)n1`, for which the Potency in assay [1] was 133 nM (active) and 1.18 µM (active).

Consider `CC(C)Oc1ccc2c(=O)c(-c3ccccc3)coc2c1`, for which, in [1], the Potency result was “inactive”.

`Cc1c(OCC(F)(F)F)ccnc1CS(=O)c1nc2ccccc2[nH]1` (stereo not given): the values for the activity in assay [2] and in [4] were 13% and 8.13%, respectively. Moreover, the activity change, negative = inhibition in assay [3] turned out to be 6.68%.

In the case of `C[Se]CCC(N)C(=O)O` (stereo not given), the Potency entry in [1] was “inactive”.

On to `Nc1nc(N)c(N=O)c(OCC2CCCCC2)n1`, for which, in assay [1], the Potency was 6.51 µM (active).

As to `CCCCCCCCCCCCCCCCCCCCCCO`, in assay [1], the Potency result was “inactive”.

`Cc1nc(Nc2ncc(C(=O)Nc3c(C)cccc3Cl)s2)cc(N2CCN(CCO)CC2)n1`: the results for the activity in assay [2] and in [4] were -54.8% and -33%, respectively. The Potency in assay [3] was 30.4 µM (active).

Regarding `CCOc1cc(CC(=O)N[C@@H](CC(C)C)c2ccccc2N2CCCCC2)ccc1C(=O)O`, the Potency result in [1], in [5] and in [8] was “inactive” in each case. Further, the outcome in assay [6], in assay [7], in assay [9] and in assay [10] was “inactive” each time.

Regarding `O=C(O)c1cn(-c2ccc(F)cc2)c2cc(N3CCNCC3)c(F)cc2c1=O`, the Potency result in assay [1] was “inactive”.

Turning to `CCN(CC)CCOc1ccc(Nc2ncc3cc(-c4c(Cl)cccc4Cl)c(=O)n(C)c3n2)cc1`, the Potency in assay [1] was 0.468 µM (active). For the same compound, the activity in [2] is -14.1%; in assay [4], -19.9%. Also, the activity change, negative = inhibition in [3] turned out to be 1.71%.

For `Clc1ccc(C(Cn2ccnc2)OCc2c(Cl)cccc2Cl)c(Cl)c1` (stereo not given), the Potency in assay [1] was 21.1 µM (active) and 18.6 µM (active); in assay [8], 20.5 µM (active) and inactive. For the same compound, the Potency result in assay [5] is “inactive”. Further, the outcome in assay [6], in [7] and in assay [9] was “inactive” in each case. Moreover, the activity in [2] was -8.16%; in [4] it was -55.2%. Further, the activity change, negative = inhibition in [3] is -4.74%.

Regarding `CC(=O)N1CCN(c2ccc(OC[C@H]3CO[C@](Cn4ccnc4)(c4ccc(Cl)cc4Cl)O3)cc2)CC1`, the Potency entry in [5] is “inactive”. Further, the outcome in assay [6] and in assay [7] was “inactive” throughout. Also, in assay [8], the Potency was 49.4 µM (active).

With `CCOC(=O)C1=C[C@@H](OC(CC)CC)[C@H](NC(C)=O)[C@@H](N)C1`, the Potency entry in assay [1] is “inactive”.

Take `O=C(O)CCNC(=O)c1ccc(N=Nc2ccc(O)c(C(=O)O)c2)cc1`: the Potency entry in assay [1] was “inactive”.

As for `CC(S)C(=O)NCC(=O)O` (stereo not given), in assay [1], the Potency entry was “inactive”.

Consider `N=C(N)c1ccc2cc(OC(=O)c3ccc(N=C(N)N)cc3)ccc2c1`, for which the Potency entry in assay [1] is “inactive”.

Turning to `CC(C)c1ccc2c(c1)c(SC(C)(C)C)c(CC(C)(C)C(=O)O)n2Cc1ccc(Cl)cc1`, the Potency entry in assay [1] was “inactive”. Moreover, the Potency entry in assay [5] is “inactive and 30.1 µM (active) and 35.2 µM (active)”; in [8], “inactive and 19 µM (active) and 27.8 µM (active)”; in [3] it was 30.6 µM (active). The outcome in [6], in [7], in assay [9] and in assay [10] was “inactive” throughout. The activity in assay [2] was -0.145%; in [4], -41.8%.

For the compound `COc1cc(Nc2c(C#N)cnc3cc(OCCCN4CCN(C)CC4)c(OC)cc23)c(Cl)cc1Cl`, the Potency in assay [1] was 531 nM (active) and 1.63 µM (active) and 1.48 µM (active); in [3], 12.1 µM (active). The activity was -94.4% in assay [2] and -86.9% in assay [4].

As to `CCOC(=O)C1=C(O)C(=O)N(Cc2ccccc2)C1`, the Potency entry in assay [1] is “inactive”.

`NC(=NCc1ccccc1)NC(=O)c1nc(Cl)c(N)nc1N`: the Potency in assay [1] was 13.2 µM (active).

On to `N[C@@H](Cc1cc(I)c(Oc2cc(I)c(O)c(I)c2)c(I)c1)C(=O)O`, for which the Potency result in [1] was “inactive”. Moreover, the activity was -6.89% in [2] and -9.69% in assay [4]. Moreover, in assay [3], the activity change, negative = inhibition was -4.64%.

Take `Cc1ccc(Nc2nccc(N(C)c3ccc4c(C)n(C)nc4c3)n2)cc1S(N)(=O)=O`: the Potency in [1] is 9.44 µM (active) and 4.68 µM (active). In addition, the activity in assay [2] is -4.72%; in assay [4], -0.226%. Further, the activity change, negative = inhibition in assay [3] is 0%.

Take `Cc1cc(C2CCCCC2)n(O)c(=O)c1`: in assay [1], the Potency is 3.26 µM (active) and 266 nM (active) and 4.68 µM (active).

`C[C@H](Cc1ccc(O)c(O)c1)[C@@H](C)Cc1ccc(O)c(O)c1`: the Potency in [1] was 11.8 µM (active) and 7.31 µM (active); in assay [3] it was 30.6 µM (active). Further, the activity in [2] is 10.2%; in assay [4] it was -37.4%.

As for `O=c1ccc2ccc(O)c(O)c2o1`, the activity in [2] was 197%; in assay [4], -4.08%. The activity change, negative = inhibition in [3] turned out to be 2.41%.

Regarding `CCOC(=O)c1c(C)n(C)c2ccc(O)cc12`, the Potency result in [1] is “inactive”.

`O=C(NOCC1CC1)c1ccc(F)c(F)c1Nc1ccc(I)cc1Cl`: in assay [1], the Potency is 6.68 µM (active) and 20.5 µM (active).
